# Assay results from PubChem BioAssay AID493027 (The Scripps Research Institute Molecular Screening Center, 2011).
# Values joined by “and” are separate entries in the source; they are usually repeats but may differ in a detail not shown here. Equal entries are not always repeated. Among all 2,000 compounds or so, about 45 (2%) were called active. Shown is part of a subset that was picked to be rich in actives. Values without a mark were called inactive.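 The calls were made as follows: active = inhibition above the screen-wide mean inhibition plus 3 SD (cut at about 44% in these data); inactive = the rest.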
# Target: Perilipin-1 (Homo sapiens) + 1-acylglycerol-3-phosphate O-acyltransferase ABHD5 (Homo sapiens) (UniProt O60240+Q8WTS1)
# Assay: blockers of ABHD5 binding to perilipin-1 – cell lysate, split luciferase complementation, luminescence, NIH validation set, pilot screen (AID 493027);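 also: 0% = DMSO wells with the 100% control not disclosed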
# Details: split G. princeps luciferase complementation, 4 h, at 7.9 µM, active compounds read high
# Chain of Perilipin-1 (Homo sapiens) + 1-acylglycerol-3-phosphate O-acyltransferase ABHD5 (Homo sapiens) (O60240 whole entry, looked up): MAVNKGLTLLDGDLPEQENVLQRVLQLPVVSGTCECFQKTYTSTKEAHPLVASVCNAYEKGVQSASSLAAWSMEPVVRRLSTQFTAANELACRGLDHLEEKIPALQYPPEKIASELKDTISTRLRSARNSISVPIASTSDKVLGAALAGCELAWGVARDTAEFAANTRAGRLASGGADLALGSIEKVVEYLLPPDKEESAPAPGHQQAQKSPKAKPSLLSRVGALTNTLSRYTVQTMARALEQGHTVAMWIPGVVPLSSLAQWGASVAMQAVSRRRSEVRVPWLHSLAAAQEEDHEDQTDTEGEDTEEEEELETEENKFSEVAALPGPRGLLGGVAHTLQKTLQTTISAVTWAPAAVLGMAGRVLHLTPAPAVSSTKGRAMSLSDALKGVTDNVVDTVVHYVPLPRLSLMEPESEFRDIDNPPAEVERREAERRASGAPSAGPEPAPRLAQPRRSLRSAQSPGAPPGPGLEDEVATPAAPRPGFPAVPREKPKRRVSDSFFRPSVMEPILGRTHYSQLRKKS
# Chain of Perilipin-1 (Homo sapiens) + 1-acylglycerol-3-phosphate O-acyltransferase ABHD5 (Homo sapiens) (Q8WTS1 whole entry, looked up): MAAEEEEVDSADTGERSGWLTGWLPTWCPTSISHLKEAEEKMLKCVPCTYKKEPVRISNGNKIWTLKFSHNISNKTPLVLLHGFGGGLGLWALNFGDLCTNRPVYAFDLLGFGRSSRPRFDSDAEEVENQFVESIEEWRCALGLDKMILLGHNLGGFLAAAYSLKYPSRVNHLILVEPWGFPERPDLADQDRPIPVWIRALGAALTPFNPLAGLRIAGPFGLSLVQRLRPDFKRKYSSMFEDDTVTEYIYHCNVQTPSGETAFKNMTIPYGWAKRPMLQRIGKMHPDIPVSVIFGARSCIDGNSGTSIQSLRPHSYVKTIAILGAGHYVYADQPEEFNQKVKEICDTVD
row,Structure (SMILES),inhibition
1,[N-]=[N+]=CC(=O)OC[C@H](N)C(=O)O,0.75%
2,O=c1c2ccccc2nc(/C=C/c2ccc3c(c2)OCO3)n1-c1ccccc1,1.81%
3,C[N+]1(C)[C@@H]2CC(OC(=O)[C@H](CO)c3ccccc3)C[C@H]1[C@@H]1O[C@@H]12 (stereo not given in full),-5.12% and 3.91%
4,CCn1c(O)c(C(=O)CC2NCCc3ccccc32)c(=O)n(CC)c1=S (stereo not given),-1.08%
5,Cc1cc2c(C(C)C)c(O)c(O)c(C=O)c2c(O)c1-c1c(C)cc2c(C(C)C)c(O)c(O)c(C=O)c2c1O,50.9% (active)
6,Cc1ccc(-n2c(C)cc(/C=C3/C(=O)NC(=O)N(C)C3=O)c2C)cc1,38.2%
7,Cc1c2ccncc2c(C)c2c1[nH]c1ccccc12,-2.7%
8,CC(C)NC(C)C(=O)c1ccc2ccccc2c1 (stereo not given),-0.73%
9,C#CCN(C)C(C)Cc1ccccc1 (stereo not given),-10.3%
10,CC[C@@H]1C(=O)OC[C@@H]1Cc1cncn1C,-9.03% and -8.34%
11,O=C1C=Cc2ccccc2C1=O,25.2%
12,NNC(=O)c1ccc(Cl)cc1,1.77%
13,O=C1CCCC2=C1C(c1cccnc1)Nc1ccccc1N2 (stereo not given),-3.96%
14,CC12CN3CC(C)(CN(C1)C3c1cccs1)C2=O (stereo not given),-10.9%
15,O=c1c2ccccc2[se]n1-c1ccccc1,90.3% (active)
16,CC(C)C[C@H]1C(=O)N2CCCC2[C@]2(O)O[C@](NC(=O)[C@@H]3C=C4c5cccc6[nH]cc(c56)CC4N(C)C3)(C(C)C)C(=O)N12 (stereo not given in full),22.5%
17,O=C1C(=O)c2ccccc2-c2ccccc21,29.2%
18,Cc1ccc(/C=C2/C(=O)NC(=O)N(C)C2=O)cc1,-3.1%
19,Cc1nc2ccccc2c(=O)n1-c1ccc(C(=O)O)cc1,5.87%
20,CCOC(=O)c1cncn1C(C)c1ccccc1 (stereo not given),1.91%
21,COP(=S)(OC)SCN1C(=O)c2ccccc2C1=O,83.3% (active)
22,CCOc1ccc(N2C(=O)NC(=O)/C(=C\c3cc(OC)c(OC)cc3[N+](=O)[O-])C2=O)cc1,63.9% (active)
23,COc1cc(/C=C2\C(=O)NC(=O)N(c3ccccc3)C2=O)c([N+](=O)[O-])cc1OC,58.1% (active)
24,Clc1ccc(C2NCCc3[nH]cnc32)cc1 (stereo not given),1.77%
25,O=c1[nH]c(=S)n(-c2ccccc2)c(O)c1/C=N/N1CCCCC1c1cccnc1 (stereo not given),-7.25%
